Compounds with a hit are over-represented: about 1.5% of the library has one in this group of screens.
TcdB GH inh – TcdB glycohydrolase inhibition; P18177; TcdB glycohydrolase enzymatic assay, plate reader; inhibition, % at 9.99 µM; hit rate 0.24% among 350,000; in the data active = inhibition above about 10%
VHR inh abs – DUSP3 (human) phosphatase inhibition; P51452; hit rate 0.52% among 290,000; inhibition, % at 13.3 µM; AID 1654; recombinant VHR phosphatase, pNPP absorbance; in the data active = inhibition above about 50%
Vc quorum ag – inducers of Vibrio cholerae quorum light production without autoinducers; V. cholerae BH1578 lux reporter, luminescence, 6 h; activation, % at 18.7 µM; hit rate 0.16% among 350,000; AID 588436; in the data active = activation mostly above about 9.7%, no sharp cut-off
SSB-PriA inh – inhibitors of Klebsiella pneumoniae PriA binding to SSB C-terminal tail; AlphaScreen SSBct-PriA binding, biotinylated peptide; inhibition, % at 33 µM; hit rate 0.6% among 430,000; AID 1272365; in the data active = inhibition mostly above about 37%, no sharp cut-off; inactive = mostly below about 20%;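 also: plate controls were negative control peptide for no effect and reference peptide for full effect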
CCHF vOTU inh – blocks the CCHF virus ovarian tumor domain protease; CCHFV vOTU protease, Pep-AMC fluorescence; inhibition, % at 11.5 µM; hit rate 0.55% among 370,000; in the data active = inhibition above about 30%; also: 0% = vehicle wells with enzyme and 100% = no enzyme wells
PrPC surface inh – cell surface PrPC inhibition, primary TR-FRET screen | AID 720596 | hit rate 0.43% among 370,000 | TR-FRET read-out | inhibition, % at 13.8 µM | P04156; in the data active = inhibition above about 24%; also: 0% = median of the test wells and 100% = reference compound wells
PrPC TRFRET cf – confirmation of inhibitors of cell surface human prion protein | shares compounds with PrPC surface inh | cell surface PrPC level, TR-FRET | AID 743200 | inhibition, % at 13.8 µM | hit rate 65% among 1,500; in the data active = inhibition above about 25%
LD9 cytotox – kills or reduces viability of LD9 cells in PrPc counter-screen; shares compounds with PrPC surface inh; LD9 cells cytotoxicity, luminescence viability; inhibition, % at 13.8 µM; hit rate 29% among 1,500; AID 743201; in the data active = inhibition above about 9.5%
Starred values were filed as active, the others as inactive; i = inactive; / = not tested or not shown.

SMILES | TcdB GH inh | VHR inh abs | Vc quorum ag | SSB-PriA inh | CCHF vOTU inh | PrPC surface inh | PrPC TRFRET cf | LD9 cytotox
COc1ccc(/C=C/C(=O)c2ccc([N+](=O)[O-])o2)cc1OC | 1 | / | / | 4 | -10 | -6 | / | /
COc1cc(N2C(=O)NC3CC2(C)Oc2ccccc23)cc(OC)c1OC (centres undefined) | / | 28 | i | -7 | 4 | 33* | 3 | -7
Cc1c(Cl)ccc2c(C(N)=O)cc(-c3ccccn3)nc12 | 1 | 3 | i | 1 | -1 | 7 | / | /
NC(=O)c1ccccc1OCC#CCNC(=O)c1ccoc1 | / | / | / | 9 | / | / | / | /
CCC(=O)N1CCc2cc(Br)cc(S(=O)(=O)N(C)c3ccc(OC)cc3OC)c21 | 1 | 0 | 0 | -9 | 14 | 30* | 6 | -5
Cc1ccc(-n2c(O)c(C=CC=Nc3ccccc3)c(=O)[nH]c2=O)cc1 | / | / | / | -2 | / | / | / | /
c1cncc(-c2ccc3ncnc(NCc4ccc5c(c4)OCO5)c3c2)c1 | 0 | / | -1 | 13 | 9 | 0 | / | /
O=C(NCc1ccc(F)cc1)C1CCN(c2ncnc3c2sc2ncccc23)CC1 | / | / | / | -14 | / | / | / | /
Cc1cc2ccccc2n1CCNC(=O)c1ccc(S(=O)(=O)N2CCOCC2)cc1 | 1 | -1 | 1 | 33 | -16 | 27* | 12 | 2
COc1ccc2sc(N(CCCN(C)C)C(=O)c3cccc(Cl)c3)nc2c1 | / | / | / | 2 | / | / | / | /
COC(=O)/C(=C/Nc1cccc2ccccc12)[N+](=O)[O-] | 2 | -8 | -7 | / | -29 | 7 | / | /
Cc1cc(C)c(O)c(C(=O)CC2CC(=O)NC(=O)C2)c1 | 2 | / | / | / | 2 | 71* | 66* | 34*
COc1ccc(-c2nnc3ccc(SCC(=O)Nc4nccs4)nn23)cc1OC | 0 | -5 | 0 | -4 | 4 | -6 | / | /
CCCc1c(C)nc2ccccc2c1SCCC#N | 2 | -1 | 0 | 7 | -5 | -1 | / | /
CCOc1ccc(NC(=O)Nc2ccc(Cc3ccncc3)cc2)cc1 | 0 | 18 | 0 | -1 | -4 | 33* | 29* | 4
NC(=O)c1ccccc1NC(=O)Cc1csc(NS(=O)(=O)c2ccc(Cl)cc2)n1 | / | / | / | 6 | / | / | / | /
COc1ccc2nc(-c3ccc(F)c(NC(=O)C(C)(C)C)c3)cn2n1 | / | / | / | -13 | / | / | / | /
CCOc1cc(S(=O)(=O)n2c(C)nc3ccccc32)ccc1F | / | 3 | 0 | 6 | 5 | 59* | 14 | -4
COC(=O)c1cccc(Nc2c3c(nc4ccccc24)CCC3)c1 | 1 | -10 | -1 | 12 | 3 | 29* | 30* | 12*
Cc1ccc(NC(=O)COC(=O)COc2ccc(Cl)cc2)c([N+](=O)[O-])c1 | -1 | 1 | i | 2 | -6 | -9 | / | /
C=CC(=O)N1C/C(=C/c2ccc(F)cc2)C(=O)/C(=C\c2ccc(F)cc2)C1 | -3 | / | / | 23 | 20 | 41* | 9 | 75*
O=C1C(=O)N(CCCn2ccnc2)C(c2ccc(Br)cc2)C1=C(O)c1ccc2c(c1)OCCO2 (centres undefined) | / | / | / | 22 | / | / | / | /
O=C(CSc1nc(Cc2ccccc2)nc2ccccc12)Nc1ccc2c(c1)OCCO2 | 1 | 11 | 2 | -1 | -12 | 31* | 71* | -9
O=C(Nc1ccc([N+](=O)[O-])cc1)Nn1cnnc1 | 2 | 18 | 0 | -4 | 2 | 37* | -1 | 1
Cc1csc(NC(=O)C2CC(=O)N(c3ccc4c(c3)OCCO4)C2)n1 (centres undefined) | 2 | / | i | 2 | -2 | 6 | / | /
CN(C)CCNc1ncnc2sc(-c3ccccc3)cc12 | 3 | -2 | i | -6 | 1 | -5 | / | /
Cc1ccc(CN2CCCCC(NC(=O)Nc3ccccc3-c3ccccc3)C2=O)cc1 (centres undefined) | / | / | / | / | 14 | 30* | 18 | -3
O=S(=O)(NC1c2cccc3cccc(c23)C1N1CCN(CCO)CC1)c1ccccc1 (centres undefined) | / | 18 | i | -5 | -1 | 34* | 16 | 4
COc1cc(NC(=O)c2cccc3c(-c4cccnc4)coc23)cc(OC)c1OC | 0 | / | 0 | / | -4 | 30* | 25* | 43*
CC(C)C[C@@H](CN1CCC[C@@H]1CN1C(=O)C(=O)NC[C@@H]1Cc1ccccc1)N1C[C@H](Cc2ccc(O)cc2)N(CC2CCCCC2)C(=O)C1=O | 0 | / | -1 | 1 | 6 | 5 | / | /
